SKKanGAS inh = SKKanGAS growth inhibition. inhibition, % at 7.5 µM. AID 1662. actives 1.3% (n = 300,000). S. pyogenes SKKanGAS, kanamycin growth, BacTiter-Glo, 6 h;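 active = mean replicate score, as percent of positive control median, at least 50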;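 note: strain carries kanamycin resistance gene driven by streptokinase promoter and grows in 40 µg/ml kanamycin; loss of luminescence reflects streptokinase promoter inhibition or plain growth inhibition; 0% = median of DMSO wells and 100% = positive control at its reference dose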
TIM10 inh = growth inhibitors of TIM10 yeast strain; S. cerevisiae TIM10 strain growth, BacTiter-Glo luminescence, 24 h; actives 1.4% (n = 330,000); inhibition, % at 10 µM; AID 463195;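 active = inhibition of 40% or more at the single tested concentration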;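 note: wild-type TIM10 isogenic control strain grown at permissive 25 °C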
EBI2 block = EBI2 (human) antagonism; EBI2 beta-arrestin recruitment, luminescence, 7a,25-OHC stimulated; AID 651636; actives 0.81% (n = 360,000); P32249; inhibition, % at 5 µM; in the data active = inhibition above about 38%;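 note: enzyme fragment complementation signal reports receptor beta-arrestin coupling in cells; 0% = agonist plus DMSO wells and 100% = wells without agonist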
Target sequence (P32249 whole entry, looked up, the tested form may be a part): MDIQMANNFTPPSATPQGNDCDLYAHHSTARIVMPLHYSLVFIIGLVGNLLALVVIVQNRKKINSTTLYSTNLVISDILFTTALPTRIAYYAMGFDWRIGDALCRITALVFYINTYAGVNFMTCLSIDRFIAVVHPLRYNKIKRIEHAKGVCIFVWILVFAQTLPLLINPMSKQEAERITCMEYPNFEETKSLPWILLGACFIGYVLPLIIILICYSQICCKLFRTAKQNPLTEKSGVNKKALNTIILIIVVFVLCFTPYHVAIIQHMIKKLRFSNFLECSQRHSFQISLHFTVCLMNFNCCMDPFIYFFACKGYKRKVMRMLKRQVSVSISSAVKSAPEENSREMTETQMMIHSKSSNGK
tim23-1 inh = tim23-1 yeast growth inhibition; S. cerevisiae tim23-1 growth, BacTiter-Glo luminescence, 24 h; inhibition, % at 20 µM; actives 1.3% (n = 330,000);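 active = growth inhibition of the mutant yeast at or above 50%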;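 note: temperature-sensitive mutant grown at 25 °C; plate controls were DMSO-treated mutant yeast for no effect and medium wells lacking yeast for full effect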
PfHsp90 yeast 2 = reduces growth (ATP signal) of yeast expressing P. falciparum Hsp90; S. cerevisiae expressing PfHsp90, BacTiter-Glo ATP, 48 h; yeast lacking PDR1 and PDR3 efflux regulators; inhibition, % at 9.4 µM; actives 0.32% (n = 310,000);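 active = every replicate shows inhibition above about 80%, whatever the replicate mean, limit read from the data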;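 note: 0% = DMSO neutral controls and 100% = 20 µM radicicol positive controls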
tim10-1 inh = inhibits growth of tim10-1 mutant yeast; S. cerevisiae tim10-1 ts strain growth, BacTiter-Glo, 24 h; inhibition, % at 20 µM; actives 2.2% (n = 330,000); AID 463190;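 active = inhibition of at least 40%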;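 note: mutant grown at 25 °C; 0% = DMSO wells with yeast and 100% = wells holding no yeast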
tim10 confirm = TIM10 yeast growth inhibition, confirmed; shares compounds with TIM10 inh; actives 63% (n = 4,600); inhibition, % at 10 µM; S. cerevisiae tim10 strain growth, BacTiter-Glo luminescence, 24 h;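 active = inhibition of yeast growth at or above a set limit in either of two replicates at 10 µM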;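 note: this counterscreen used the strain with wild-type TIM10; 0% = yeast with DMSO and 100% = medium wells lacking yeast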
The depositor's hits bear a star; . = not tested or not shown. Hits are enriched below; roughly 4.7% of the tested compounds scored in any of these assays.

SMILES	SKKanGAS inh	TIM10 inh	EBI2 block	tim23-1 inh	PfHsp90 yeast 2	tim10-1 inh	tim10 confirm
Cc1nn(Cc2ccc(Cl)cc2)c(=O)n1N(C)c1ncc(C(F)(F)F)cc1Cl	11.1	55.4*	2.9	5.3	-2.6	39.9	-1.1
O=C(NCc1cn(-c2ccccc2)nc1-c1ccc(F)cc1)c1cccc([N+](=O)[O-])c1	1.7	41.4*	29.4	6.0	-4.1	32.8	21.2
CC(C)(C)n1nnnc1C(c1ccncc1)N(Cc1ccccc1)Cc1ccco1 (configuration not stated)	25.8	41.5*	9.4	33.6	0.2	30.6	-3.8
CC(=O)CSc1ncnc2sc3c(c12)CCC(C)C3 (configuration not stated)	-0.7	43.2*	-8.9	37.1	-30.2	39.9	-4.8
COc1cc(OC)c2c(OC)cccc2n1	-23.4	12.9	-15.2	2.4	9.6	3.6	.
CCOc1ccc(C(=O)O/N=C(\N)c2ccccn2)cc1	6.9	42.1*	1.3	37.9	42.9	38.0	35.7*
CCN(c1ccccc1)S(=O)(=O)c1ccc(N2CCN(c3ccc(O)cc3)CC2)nc1	.	-58.0	-4.1	-21.5	-7.1	-74.8	.
O=C(O)c1cc(-c2cccc([N+](=O)[O-])c2)n[nH]1	9.3	-6.1	4.0	4.4	-13.6	6.5	.
COC(=O)c1c(NC(=O)c2nc3ccccc3s2)sc2c1CC(C)(C)NC2(C)C	11.5	55.2*	-3.0	40.1	15.2	29.8	36.0*
Cc1ccccc1NC(=S)N/N=C/C(C)c1ccccc1 (configuration not stated)	-2.1	41.1*	6.8	25.0	-16.7	23.0	27.4
Cc1cccc(NCC(=O)N/N=C\c2ccc[nH]2)c1	3.5	10.1	-4.1	8.2	-31.6	8.4	.
COc1ccc(C(=O)N/C(=C/c2ccc(Cl)cc2)C(=O)NCc2ccncc2)cc1	-0.5	95.9*	1.1	-8.9	-2.5	-8.7	3.8
COc1ccc(NC(=O)CN(C)CC(=O)NC2CCC(C)CC2)cc1 (configuration not stated)	.	9.2	-1.5	20.9	1.5	12.8	.
CSc1nc(NCc2ccco2)c2ccccc2n1	3.3	40.1*	-17.4	15.5	-7.8	37.9	22.1
COc1ccc(CCNC(=O)CSc2nn(-c3ccccc3)c(=S)s2)cc1	-6.5	-2.2	3.3	-9.4	-16.0	6.3	.
CC(C)NC(=O)N(C)C[C@@H]1Oc2c(NC(=O)C3CCOCC3)cccc2C(=O)N([C@@H](C)CO)C[C@H]1C	.	96.6*	-2.8	-21.0	-14.3	-8.3	-10.1
CCOc1ccc(S(=O)(=O)NCc2cccs2)cc1	-6.1	8.5	1.9	21.2	4.2	23.5	.
Cc1ccc(S(=O)(=O)N(C)c2ccc(C(=O)Nc3c(C)n(C)n(-c4ccccc4)c3=O)cc2)cc1	-0.8	2.1	-7.6	10.9	-18.3	5.1	.
O=C(Nc1nccs1)c1ccc2nccnc2c1	-5.3	41.2*	-11.6	40.0	-8.2	24.5	39.2*
COc1ccc(C2/C=C\CNCC(=O)N2Cc2ccc(F)cc2)cc1 (configuration not stated)	14.9	-1.8	-10.9	6.8	.	4.7	.
COc1ccc(-c2nc(C#N)c(NCCc3ccccc3)o2)cc1OC	4.0	45.6*	22.8	48.1	14.4	23.7	41.3*
CC(C)Cc1nc(N2CCN(C(=O)C(C)C)CC2)c(C#N)c2c1CCC2	-2.6	12.1	4.9	30.7	4.7	18.9	.
COc1ccc(C(=O)Oc2cc3c4c(c2)C(C)=CC(C)(C)N4C(=O)C3=O)cc1OC	-2.2	46.3*	-2.9	45.4	2.8	37.8	48.2*
N/C(=N/O)c1nc(N2CCCC2)nc(N(c2ccccc2)c2ccccc2)n1	12.0	53.3*	0.3	47.9	20.8	32.6	36.5*
CC1(Cc2ccc(C(F)(F)F)o2)C(=O)Nc2cc(-c3ccc(F)cc3F)ccc21 (configuration not stated)	.	.	-9.3	.	.	.	.
SMILES	SKKanGAS inh	TIM10 inh	EBI2 block	tim23-1 inh	PfHsp90 yeast 2	tim10-1 inh	tim10 confirm
CCCCC[n+]1cccc2c3ccccc3ccc21	-1.8	5.1	-2.7	6.5	-10.0	8.1	.
C[C@@H]1CCCCO[C@@H](CN(C)S(=O)(=O)c2ccccc2)[C@@H](C)CN([C@H](C)CO)C(=O)c2cc(NS(=O)(=O)c3ccc(F)cc3)ccc2O1	.	.	-2.6	.	.	.	.
Oc1ccc(-c2nc3ccc4ccccc4c3c3c2CCC3)cc1O	12.8	41.4*	3.2	35.5	97.7*	13.7	36.4*
CC(=O)/C=C\c1ccccc1OC(=O)c1cc2ccccc2oc1=O	2.8	14.0	-12.3	49.1	-13.2	20.4	.
O=C(c1ccc(Cl)cc1)c1cc(-c2ccccn2)c(N2CCOCC2)s1	-4.7	40.0*	31.9	39.4	-9.9	36.7	16.4
O=C(NCc1cccnc1)c1ccccc1CCc1ccccc1	3.1	9.4	-3.7	16.2	11.2	7.6	.
O=C(NCCCO)/C(=C\c1ccco1)NC(=O)c1ccco1	-7.0	-10.8	5.9	5.8	-6.3	4.7	.
CCOc1ccc(NC(=O)C/C(C)=N/NC(=O)COc2ccc(Br)cc2C)cc1	-1.2	8.8	0.1	10.8	18.9	-8.2	.
O=C(Nc1ccccc1C(=O)NCCc1ccccc1)c1ccco1	6.8	97.4*	6.5	23.2	-18.3	20.7	-10.4
O=C(CN(C(=O)c1csnn1)c1ccc2c(c1)OCCO2)NCc1ccccc1	-5.8	5.0	-4.4	5.7	-1.7	-12.6	.
CC[C@@]1(c2ccccc2)C(=O)N(C(=O)OC)N1C(=O)OC	1.9	-13.7	4.0	-8.4	8.0	0.3	.
CCOc1ccc(C2=NNC(c3cccnc3)=Nc3ccc(OC)cc32)cc1	-5.4	51.4*	-1.9	10.8	3.1	14.1	31.2
O=C(COC(=O)c1ccc([N+](=O)[O-])s1)Nc1ccccc1	3.9	45.9*	-7.6	39.6	9.9	16.9	-7.3
N#CC1=C(N)SC(N)=C(C#N)C1CCc1ccccc1	11.2	70.3*	5.5	32.5	-1.4	30.1	-14.2
CC(=O)c1ccc(O)c(CC=C(C)C)c1O	5.7	-4.6	-6.3	16.5	.	27.9	.
O=C(c1ccccc1)[C@H]1[C@H](c2ccccc2)[C@@]2(N=C(c3ccccc3)OC2=O)C2c3ccccc3C=NN21 (some centres not stated)	4.6	42.0*	.	22.4	.	34.3	25.5
CC(C)(C)C1CCc2[nH]c3ccccc3c(=O)c2C1 (configuration not stated)	-0.2	44.3*	2.1	45.7	28.2	29.3	33.2*
O=C(N/N=C/c1ccccn1)c1ccc(N/N=C/c2ccccn2)cc1	1.0	62.0*	-4.6	18.4	2.4	28.4	33.9*
O=C(COC(=O)c1ccccc1O)NC12CC3CC(CC(C3)C1)C2	.	21.8	3.5	47.4	3.5	-2.3	.

Bioassay records: PubChem BioAssay, several laboratories
